Reference: PubChem BioAssay (NCI)
About 83,000 compounds went through this panel and 20% of them were active in at least one assay; those are over-represented in the sample as a whole.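 Interpretation: 100, growth as untreated; towards 0, rising growth inhibition; 0, no net growth; 0 to -100, cell death. Compounds scoring below 10 were considered active.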 Activity calls are given as the source filed them.

System: U251 CNS
Test: NCI-60 one-dose screen, 48 h (100 = growth as untreated, 0 = no growth, -100 = all killed)
Conditions: 1 µM
Protocol: Growth inhibition of the U251 human tumor cell line is measured as a screen for anti-cancer activity. Cells are grown in 96 well plates and exposed to the test compound for 48 hours. Compounds are tested at a single concentration, which is 10^-5 M for most compounds. The reported endpoint is percent growth (GI% or GIPRCNT), where numbers from 0 - 100% represent growth inhibition, and numbers from -100% - 0 represent cell death. For example, a value of 40 represents 60% growth inhibition. A value of 0 means no net growth occurred over the course of the experiment. A value of -40 indicates 40% of cells at the beginning of the experiment died by the end of the experiment. A value of -100 means all cells are dead at the end of the experiment.
NCI-60 Human Tumor Cell Lines Screen was performed using the standard one-dose NCI protocol, which is described in more detail at https://dtp.cancer.gov/discovery_development/nci-60/default.htm.
Compounds with GIPRCNT values below 10 were considered active. Activity score was based on GIPRCNT using the following formula: […]
Score is 0 for GIPRCNT values of 100 or above, 50 for GIPRCNT values of 0, and 100 for GIPRCNT values of -100.

SMILES	growth
CC/C(=C(\c1ccc(O)cc1)c1ccc(OCCN(C)C(=O)CCOCCNC(=O)c2ccc3c(c2)CN([C@@H]2CCC(=O)NC2=O)C3=O)cc1)c1ccccc1	95.3% (inactive)

Same assay, conditions: 10 µM

SMILES	growth
CC/C(=C(\c1ccc(O)cc1)c1ccc(OCCN(C)C(=O)CCOCCNC(=O)c2ccc3c(c2)CN([C@@H]2CCC(=O)NC2=O)C3=O)cc1)c1ccccc1	92.6% (inactive)

Same assay, conditions: 10 µM unless noted

SMILES	growth
O=C1Nc2cc(-c3ccc(NS(=O)(=O)c4ccc(C(F)(F)F)cc4)cc3)ccc2/C1=C/c1ccc[nH]1	41.1% (inactive)
CCOC(=O)/C(F)=C/C1CC1C1CCN(C(=O)OC(C)(C)C)CC1 (stereo not given)	99.8% (inactive)
Cc1ccc(C(=O)Nc2cc(-c3ccncc3)cc(C(F)(F)F)c2)cc1C#Cc1cnc2cccnn12	66.5% (inactive)
CCOc1ccc(-c2cc(-c3cc(C(C)C)c(O)cc3C)nn2-c2ccc(S(N)(=O)=O)cc2)cc1	27.8% (inactive)
O=C(CSc1nc2sc3c(c2c(=O)n1-c1ccc(Cl)cc1)CCCC3)NNC(=O)c1ccc(F)cc1	37.8% (inactive)
C[C@@H](Nc1c(C#N)cnc2ccc(-c3cnc4[nH]ncc4c3)cc12)c1ccccc1	23.4% (inactive)
COc1cc(C2CC(c3ccc(S(=O)(=O)NCCNc4nc(N(C)C)nc(N5CCOCC5)n4)cc3)=Nc3c(N)nc(N)nc3N2)cc(OC)c1OC (stereo not given)	97.5% (inactive)
Nc1ccc(-c2ccc3ncnc(N4CCc5cc(F)c(Cl)cc54)c3c2)cn1	43.8% (inactive)
CC[C@]12C=CCN3CC[C@]4(C(=C(C(=O)OC)C1)Nc1cc(OC)c([C@@H]5[C@H]6O[C@H]6[C@@]6(CC)CC(C(=O)OC)=C7Nc8cc(OC)ccc8[C@@]78CCN5[C@@H]68)cc14)[C@@H]32	48.4% (inactive)
O=C(Nc1ccc(Cl)c(C(F)(F)F)c1)N1CCN(c2cc(-c3cn(-c4ccccc4)nc3-c3cccc(O)c3)ccn2)CC1	11.8% (inactive)
Nc1cc(-c2c[nH]c3ccc(Cl)cc23)nc2cc(-c3c[nH]c4ccccc34)nn12	-74.4% (active)
O=Cc1cncc(-c2ccc3ncnc(N4CCc5cc(F)c(Cl)cc54)c3c2)c1	48.5% (inactive)
Cc1cccc(/C=C/c2ccc(NC(=S)NCCCCN(C)C)cc2)c1	-64.8% (active)
Cc1ccc2nc(SCc3ccccc3F)n(-c3ccccc3)c(=O)c2c1	99.4% (inactive)
O=C(NNC(=S)NCCc1ccccc1)c1ccc(OCc2nc3ccc(Cl)cc3[nH]2)cc1	88.2% (inactive)
O=C(NC(=S)N1CCN(c2ncnc3c2cnn3-c2ccccc2)CC1)c1ccc(Br)cc1	56.5% (inactive)
COc1ccc2[nH]cc(-c3cc4nc(-c5cn(C)c6ncccc56)cc(N)n4n3)c2c1	-42.4% (active)
Cc1ccc(C(=O)C[n+]2cccc3c4ccccc4ccc32)cc1	17.8% (inactive)
COc1ccc2c(c1)C(Sc1ccc(F)cc1)c1c(nc(N)c(C#N)c1N)O2 (stereo not given)	82% (inactive)

SMILES	growth
O=C(Nc1nc2ccccc2s1)Nc1ccccc1Cl	55.7% (inactive)
Cc1ccc(C2CC(c3ccc(NC(=O)Nc4ccccc4)cc3)=NN2c2ccc(S(N)(=O)=O)cc2)cc1 (stereo not given)	-96.1% (active)
CC[C@@]12CC(C(=O)OC)=C3Nc4cc5c(cc4[C@@]34CCN(C[C@H]3O[C@H]31)[C@@H]24)[C@@H]1[C@H](O5)[C@@H](O)[C@@]2(CC)CC(C(=O)OC)=C3Nc4cc(O)ccc4[C@@]34CCN1[C@@H]24	-57.5% (active)
COc1ccc2[nH]c(=O)c(CSc3ccccc3Nc3nccc(-c4ccc5c(c4)OCO5)n3)cc2c1	88.6% (inactive)
O=C(CSc1nc2sc3c(c2c(=O)n1-c1ccc(Cl)cc1)CCCC3)NNC(=O)c1ccc(Br)cc1	26.6% (inactive)
COc1ccc(/C=C/c2nc3ccccc3n3c(-c4cccc([N+](=O)[O-])c4)nnc23)cc1	-64.5% (active)
COC(=O)c1c(C(=O)OC)c2ccc3c4ccccc4ccc3n2c1C(=O)C(C)Br (stereo not given)	23.9% (inactive)
CC1=C(C(=O)Nc2ccccc2)C(c2cccc3ccccc23)n2c(nc3ccccc32)N1 (stereo not given)	25% (inactive)
NNc1ncnc2sc3c(c12)CCN(Cc1ccccc1)C3	51.4% (inactive)
COc1ccc(Nc2ncnc3sc4c(c23)CCN(Cc2ccccc2)C4)cc1	88.9% (inactive)
COc1cc(C2CC(c3ccc(F)cc3)=Nc3c(N)nc(N)nc3N2)ccc1Oc1nc(Nc2ccc(F)cc2)nc(N(C)C)n1 (stereo not given)	52.9% (inactive)
O=C(N/N=C/c1c[nH]c2ccccc12)Nc1ccc(F)c(Cl)c1	42.2% (inactive)
O=C(N=Nc1c(O)[nH]c2ccc(Br)cc12)c1ccc2nc(-c3ccc(Cl)cc3)[nH]c2c1	-91.8% (active)
COC(=O)c1cc(C(=O)C(F)(F)F)n2c3ccccc3c3ccccc3c12	70.1% (inactive)
COC(=O)c1c(C(=O)OC)c2c3ccccc3c3ccccc3n2c1C(=O)C(F)(F)F	105% (inactive)
Cc1[nH]nc2ccc3nc(-c4cnn(CCO)c4)c4c(c3c12)CCCC4	57.2% (inactive)
O=c1c(-c2nc(-c3ccccc3)c(-c3ccccc3)[nH]2)coc2ccc(F)cc12	47.3% (inactive)
O=C(Nc1ccc(-c2ccc3c(c2)NC(=O)/C3=C\c2ccc[nH]2)cc1)Nc1ccc(Cl)c(C(F)(F)F)c1	37.9% (inactive)
COc1ccc2[nH]c(O)c(N=Nc3nc(-c4ccc(Cl)cc4)cs3)c2c1	-75.6% (active)
